Sampled rows, rich in hits. Any-hit rate of the full collection: about 1.2%.
RGS4-Gao reg = human RGS4-Galphao interaction regulation | binding response (% of control), % at 10 µM | 220,000 tested, 0.33% active | P09471 | Multiplexed bead flow cytometry, RGS4-Galphao binding; actives lie on both sides; in the data active means binding response below about 49% or above about 150%; inactive means in between;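 further: fluorescent Galphao activated with aluminum fluoride binding bead-coupled RGS4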
Target sequence (P09471 whole entry, looked up): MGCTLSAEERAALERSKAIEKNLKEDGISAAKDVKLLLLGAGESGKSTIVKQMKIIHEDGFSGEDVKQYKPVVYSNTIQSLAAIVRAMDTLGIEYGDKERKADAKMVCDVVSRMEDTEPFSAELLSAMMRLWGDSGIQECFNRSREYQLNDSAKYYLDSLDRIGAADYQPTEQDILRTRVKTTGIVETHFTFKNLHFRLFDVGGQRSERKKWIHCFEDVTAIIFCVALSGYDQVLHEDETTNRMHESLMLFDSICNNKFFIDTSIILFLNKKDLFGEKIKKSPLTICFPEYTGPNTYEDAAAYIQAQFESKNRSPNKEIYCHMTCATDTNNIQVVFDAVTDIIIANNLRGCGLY
RGS7-Gao reg = human RGS7-Galphao interaction regulation | Multiplexed bead flow cytometry, RGS7-Galphao binding; actives lie on both sides | binding response (% of control), % at 10 µM | 220,000 tested, 0.35% active | AID 1439; in the data active means binding response below about 49% or above about 150%; inconclusive means no clear call, values can overlap the other calls; inactive means in between;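 further: fluorescent Galphao held in activated GDP-AlF4 state binding bead-coupled RGS7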
GSH fluor = compound fluoresces at 488/530 nm on GSH beads; GSH beads flow cytometry, compound fluorescence 488/530 nm; stronger effect = higher value; fluorescence (KMESF) at 10 µM; 190,000 tested, 0.25% active; in the data active means fluorescence above about 89;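 further: glutathione beads carrying GST-tagged Bcl family fusion proteins plus one bare bead set; values are compound well signal with DMSO vehicle wells as background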
RGS8-Gao = modulates binding of RGS8 to human Galphao; multiplexed bead flow cytometry; actives lie on both sides; response (percent of control binding), % at 10 µM; 220,000 tested, 0.34% active; AID 1423; in the data active means response below about 60% or above about 140%; inactive means in between;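 further: Galphao activated as the GDP aluminium fluoride complex binding bead-coupled RGS8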
RGS16-Gao HTS = RGS16-Galphao interaction regulator (human) | bead-based flow cytometry RGS16-Galphao binding, fluorescence; actives lie on both sides | binding response (% of control), % at 10 µM | 220,000 tested, 0.38% active | AID 1441;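 further: Galphao activated by GDP with aluminum fluoride before binding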
Target sequence (O15492 whole entry, looked up): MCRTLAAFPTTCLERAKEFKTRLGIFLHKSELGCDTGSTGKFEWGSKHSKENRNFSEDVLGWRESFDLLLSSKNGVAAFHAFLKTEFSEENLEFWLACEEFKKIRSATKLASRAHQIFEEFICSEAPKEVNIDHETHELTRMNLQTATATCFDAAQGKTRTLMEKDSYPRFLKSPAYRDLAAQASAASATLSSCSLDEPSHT
Target sequence (P09471 whole entry, looked up): as the sequence (P09471 whole entry, looked up) above
Avidin bead fluor = compound fluoresces at 488/530 nm on avidin beads; compound fluorescence 488/530 nm, flow cytometry; stronger effect = higher value; fluorescence (KMESF) at 10 µM; 220,000 tested, 0.38% active; AID 1775; in the data active means fluorescence above about 47
RGS-Gao = regulators of human RGS4-Galphao interaction; shares compounds with RGS16-Gao HTS; multiplexed bead flow cytometry, RGS–Galpha-o binding; RGS4–Galpha-o binding response, % at 10 µM; 1,600 tested, 99% active; AID 1504;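 further: fluorescently labeled Galpha-o bound to GDP with aluminium fluoride binding biotinylated RGS beads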
Biotin-avidin = counter-screen: compounds disrupting biotin binding to avidin beads | inhibition, % at 10 µM | shares compounds with RGS16-Gao HTS | 1,700 tested, under 10 active | streptavidin beads, fluorescein-biotin binding, flow cytometry | AID 1783;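 active means inhibition above 50%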;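 further: median green fluorescence of gated singlet beads compared with DMSO control wells; 0% = DMSO wells and 100% = complete loss of bead fluorescence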
RGS8-Gao single = RGS8-Galphao interaction regulation, single point confirmation; shares compounds with RGS16-Gao HTS; bead-based flow cytometry RGS8-Galphao binding, fluorescence; actives lie on both sides; binding response (% of control), % at 10 µM; 1,700 tested, 3% active; in the data active means binding response below about 72% or above about 130%; inactive means in between;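 further: Galphao activated as GDP AlF4 complex before binding bead RGS8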
RGS7-Gao single = confirmation of regulators of human RGS7-Galphao interaction; shares compounds with RGS16-Gao HTS; bead-based flow cytometry RGS7-Galphao binding; actives lie on both sides; response (percent of control binding), % at 10 µM; 1,700 tested, 7.8% active; AID 1837; in the data active means response below about 75% or above about 130%; inactive means in between;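 further: fluorescent Galphao activated with GDP and aluminum fluoride binding bead-coupled RGS7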
RGS16-Gao single = RGS16-Galphao interaction regulation, single point confirmation. shares compounds with RGS16-Gao HTS. AID 1838. 1,700 tested, 4% active. response (% of control binding), % at 10 µM. bead-based flow cytometry, RGS16-Galphao binding; actives lie on both sides; in the data active means response below about 74% or above about 130%; inactive means in between;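 further: Galphao activated as the GDP aluminium fluoride complex binding bead-coupled RGS16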
RGS4-Gao single = confirmation of regulators of human RGS4-Galphao interaction; shares compounds with RGS16-Gao HTS; 1,700 tested, 4% active; RGS4-Galphao binding, multiplexed bead flow cytometry; actives lie on both sides; binding response (% of control), % at 10 µM; in the data active means binding response below about 74% or above about 130%; inactive means in between
RGS19-Gao conf = RGS19-Galphao interaction regulation, single point confirmation | shares compounds with RGS16-Gao HTS | bead-based flow cytometry RGS19-Galphao binding; actives lie on both sides | response (percent of control binding), % at 10 µM | 1,700 tested, 5% active; in the data active means response below about 50% or above about 160%; inactive means in between;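 further: 100% = no compound control and 0% = blank background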
Active calls of the source: *; i = inactive; ? = inconclusive; · = no result given; + = active, no number; [ ] = remark or other dose. Unless noted, how the calls were made is not given here.

SMILES	RGS4-Gao reg	RGS7-Gao reg	GSH fluor	RGS8-Gao	RGS16-Gao HTS	Avidin bead fluor	RGS-Gao	Biotin-avidin	RGS8-Gao single	RGS7-Gao single	RGS16-Gao single	RGS4-Gao single	RGS19-Gao conf
Cc1cc(N2CCN(C(c3ccccc3)c3ccccc3)CC2)n2ncnc2n1	·	·	55	·	·	·	·	0	98	86	91	90	75
CCOC(=O)Nc1ccc2c(c1)OCO2	101	102	20	103	100	39	·	·	·	·	·	·	·
Cc1ccc(-c2ccc(S(=O)(=O)NCC3CCCO3)cc2)cc1 (stereo unspecified)	102	101	11	102	101	12	·	·	·	·	·	·	·
O=C(N/N=C\c1c(O)ccc2ccccc12)c1ccc(Cn2cccn2)o1	57	58	9	43*	12*	1	57*	-1	94	88	90	93	128
Cc1cc(C)cc(NC(=S)N2CCC(NC(=O)c3ccccc3C)CC2)c1	105	102	15	102	108	10	·	·	·	·	·	·	·
CC(=O)Nc1nc(C)c(CCCOc2ccc([N+](=O)[O-])cc2)c(=O)[nH]1	153*[activator]	?	·	103	128	47*	·	1	103	108	107	105	95
O=S(=O)(c1ccc(Cl)cc1)N1CCC2(CC1)CO2	102	102	17	100	99	9	·	·	·	·	·	·	·
C=CCn1c(SCC(=O)c2[nH]c(C)c(C(=O)OCC)c2C)nc2scc(-c3ccc(OC)c(OC)c3)c2c1=O	168*[activator]	105	6	109	191*[activator]	22	·	0	100	105	101	102	99
Nc1ccc(-c2nc3ccc(N)cc3o2)cc1	50	1.9*	7	47*	40	0	50*	0	106	105	108	103	105
CCC/C(O)=C1\C(=O)CC(c2ccccc2)CC1=NCCc1c(C)[nH]c2ccc(C)cc12 (stereo unspecified)	52	52	16	52*	14*	2	52*	·	·	·	·	·	·
CCCc1nnc(NS(=O)(=O)c2ccc(OC)cc2)s1	101	103	28	95	81	8	·	·	·	·	·	·	·
CCCCOCCCNC(=O)C1CCCCC1	84	51	31	55*	66	4	84*	0	107	104	111	104	102
c1ccc(SSc2ccccc2)cc1	100	105	17	64	-4.9*	3	100*	·	·	·	·	·	·
O=C(O[C@@H]1OC2COC(=O)c3cc(O)c(O)c(O)c3-c3c(cc(O)c(O)c3O)C(=O)O[C@@H]([C@H]1O)[C@@H]2O)c1cc(O)c(O)c(O)c1	34*	22*	8	44*	23*	1	·	-2	35*	4.1*	35*	19*	42*
CCOC(=O)c1cc(C(=O)OCC)c(=O)[nH]c1N1CCCC1	102	99	14	104	101	8	·	·	·	·	·	·	·
CCC(=O)N1CCN(CCN=CC2=C(O)CC(C)(C)CC2=O)CC1	105	106	26	146*[activator]	165	10	105*	1	97	99	99	97	97
COc1cc(C(=O)NNC(=O)c2ccc(NC(C)=O)cc2)cc(OC)c1OC	23*	17*	8	14*	11*	1	·	-1	107	210*[activator]	132*[activator]	165*[activator]	255*[activator]
O=C(c1cnccn1)N(Cc1ccco1)C1(C(=O)NC2CCCC2)CCCCC1	100	102	49	100	105	13	·	·	·	·	·	·	·
CC(=O)Oc1ccc(C2OC(=O)c3ccccc3N2C(C)=O)cc1 (stereo unspecified)	·	·	40	106	·	·	·	0	98	97	96	98	100
Cc1nn(C)c(C(=O)N/N=C/c2cccc3ccccc23)c1Cl	28*	28*	21	38*	31	3	·	-1	98	98	97	100	97
Cc1ccc(CNC(=O)CSc2nc3ccsc3c(=O)n2NC(=O)c2ccccc2)cc1	99	96	13	98	100	5	·	·	·	·	·	·	·
S=C(Nc1ccccc1)N1N=C(c2cccs2)CC1c1cccs1 (stereo unspecified)	99	98	17	102	102	8	·	·	·	·	·	·	·
COc1ccccc1OCc1csc(NC(=O)c2ccco2)n1	-19*	-7.5*	47	3.4*	-42	-5	·	1	105	104	109	102	116
CSc1nn2c(C(F)(F)F)cc(C(F)(F)F)nc2c1C(=O)O	106	?	·	102	103	7	·	·	·	·	·	·	·
CCCC(=O)NC(NC1CCS(=O)(=O)C1)C(Cl)(Cl)Cl (stereo unspecified)	22*	11*	14	34*	15*	1	·	0	100	101	105	102	96
SMILES	RGS4-Gao reg	RGS7-Gao reg	GSH fluor	RGS8-Gao	RGS16-Gao HTS	Avidin bead fluor	RGS-Gao	Biotin-avidin	RGS8-Gao single	RGS7-Gao single	RGS16-Gao single	RGS4-Gao single	RGS19-Gao conf
C=CCSc1nnc2c(n1)OC(c1ccccn1)N(C(C)=O)c1ccccc1-2 (stereo unspecified)	122	168*[activator]	33	99	114	215*	122*	2	103	104	104	103	102
CCCCOc1ccc(S(=O)(=O)Nc2cc(OC)ccc2OC)cc1	·	·	48	·	·	·	·	-1	99	102	96	98	107
Cn1cc(Br)c(C(=O)N2CCc3ccccc32)n1	95	97	12	93	71	7	·	·	·	·	·	·	·
CC(C)CNC(=O)c1cccc(NC(=O)CCc2ccccc2)c1	105	100	10	106	107	8	·	·	·	·	·	·	·
COc1ccc(/C=C2\CCCC3C2=NC(=S)NC3c2ccc(OC)cc2)cc1 (stereo unspecified)	94	106	8	90	90	2	·	·	·	·	·	·	·
Cn1c(Cn2c(=O)sc3ccccc32)nnc1SCC(=O)NCc1ccco1	99	97	16	100	107	26	·	·	·	·	·	·	·

Screens as filed in PubChem BioAssay.
